# The supplement of paper PMC6411743
# ± gives the standard deviation of the averaged measurements. The full data set covers some 6,500 targets. This sample favours those with the largest changes.
# What was measured:
# Test in all cases: NP40-soluble protein abundance relative to vehicle (solubility fold change) (ratio); higher = more soluble protein in presence of ATP
# [1] = target: T1, DDX50 (UniProt Q9BQ39)
# T1 sequence (whole entry): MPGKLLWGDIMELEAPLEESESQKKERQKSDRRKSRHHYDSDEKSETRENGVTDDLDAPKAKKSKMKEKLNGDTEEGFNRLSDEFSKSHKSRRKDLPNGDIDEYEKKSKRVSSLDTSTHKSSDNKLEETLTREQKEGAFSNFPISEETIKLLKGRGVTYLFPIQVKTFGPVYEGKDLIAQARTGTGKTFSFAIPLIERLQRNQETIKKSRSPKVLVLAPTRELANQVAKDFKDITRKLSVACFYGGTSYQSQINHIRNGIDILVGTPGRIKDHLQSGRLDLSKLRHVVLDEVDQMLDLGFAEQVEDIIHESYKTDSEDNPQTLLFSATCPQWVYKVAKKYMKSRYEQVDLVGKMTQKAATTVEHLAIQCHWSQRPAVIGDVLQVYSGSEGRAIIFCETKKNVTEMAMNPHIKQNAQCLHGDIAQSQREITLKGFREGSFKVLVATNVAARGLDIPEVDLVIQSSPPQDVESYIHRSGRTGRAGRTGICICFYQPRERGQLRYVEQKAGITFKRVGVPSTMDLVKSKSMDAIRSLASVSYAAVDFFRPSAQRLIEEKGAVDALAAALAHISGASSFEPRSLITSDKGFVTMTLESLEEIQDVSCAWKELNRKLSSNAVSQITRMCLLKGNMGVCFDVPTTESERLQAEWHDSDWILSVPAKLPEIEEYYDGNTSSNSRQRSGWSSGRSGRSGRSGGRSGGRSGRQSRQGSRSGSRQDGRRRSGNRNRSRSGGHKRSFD
# Procedure, shortened: (§1)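 Crude Jurkat lysate, prepared by Dounce homogenisation, was exposed to eight concentrations from 0.1 to 10 mM for 10 min at room temperature and then 3 min at 37 °C. Solubilisation used 0.8% NP40 with benzonase for 60 min at 4 °C, followed by ultracentrifugation and TMT labelling of the supernatant for LC-MS/MS. After vsn normalisation of intensities, each value is the fold change against the detergent-processed vehicle within each replicate, across three independent experiments.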
# [2] = target: T2, PINX1 (UniProt Q96BK5)
# T2 sequence (whole entry): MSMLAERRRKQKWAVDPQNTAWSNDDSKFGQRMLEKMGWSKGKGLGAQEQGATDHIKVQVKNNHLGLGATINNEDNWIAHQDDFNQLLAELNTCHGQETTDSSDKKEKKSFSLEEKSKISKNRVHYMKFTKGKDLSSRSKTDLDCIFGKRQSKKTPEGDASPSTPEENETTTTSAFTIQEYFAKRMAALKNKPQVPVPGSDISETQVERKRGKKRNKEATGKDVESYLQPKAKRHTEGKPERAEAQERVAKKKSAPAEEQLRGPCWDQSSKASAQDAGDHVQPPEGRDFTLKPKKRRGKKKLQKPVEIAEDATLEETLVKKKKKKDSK
# Procedure, shortened: as §1
# [3] = target: T3, UniProt Q969F9|Q969F9-2|G5E9V4
# T3 sequence (whole entry): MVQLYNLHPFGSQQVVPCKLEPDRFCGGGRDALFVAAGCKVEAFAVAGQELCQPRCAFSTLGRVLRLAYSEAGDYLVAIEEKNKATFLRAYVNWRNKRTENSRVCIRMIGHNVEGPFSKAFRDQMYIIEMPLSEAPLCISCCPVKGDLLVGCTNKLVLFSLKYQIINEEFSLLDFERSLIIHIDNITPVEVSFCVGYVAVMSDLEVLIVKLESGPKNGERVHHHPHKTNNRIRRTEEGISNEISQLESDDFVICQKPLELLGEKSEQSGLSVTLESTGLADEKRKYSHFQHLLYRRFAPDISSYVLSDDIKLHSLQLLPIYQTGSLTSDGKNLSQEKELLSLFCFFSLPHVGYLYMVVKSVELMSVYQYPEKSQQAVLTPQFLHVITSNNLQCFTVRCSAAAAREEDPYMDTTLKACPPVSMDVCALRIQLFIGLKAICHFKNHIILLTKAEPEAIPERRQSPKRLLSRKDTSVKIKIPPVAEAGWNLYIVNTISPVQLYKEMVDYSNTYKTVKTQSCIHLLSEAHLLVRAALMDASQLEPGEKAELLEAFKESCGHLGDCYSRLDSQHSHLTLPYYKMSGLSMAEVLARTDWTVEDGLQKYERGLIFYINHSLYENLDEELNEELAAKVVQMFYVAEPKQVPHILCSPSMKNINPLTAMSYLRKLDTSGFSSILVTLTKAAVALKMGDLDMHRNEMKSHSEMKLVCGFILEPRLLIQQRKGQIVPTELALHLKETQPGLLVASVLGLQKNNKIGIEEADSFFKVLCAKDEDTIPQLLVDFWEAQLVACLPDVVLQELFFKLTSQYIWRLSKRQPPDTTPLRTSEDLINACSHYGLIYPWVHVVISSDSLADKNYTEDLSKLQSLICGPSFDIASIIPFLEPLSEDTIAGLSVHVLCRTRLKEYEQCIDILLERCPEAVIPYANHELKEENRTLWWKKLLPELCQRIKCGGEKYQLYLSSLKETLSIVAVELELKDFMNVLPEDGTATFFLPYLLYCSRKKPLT
# Procedure, shortened: as §1
# [4] = target: T4, UniProt Q96G25|Q96G25-2
# T4 sequence (whole entry): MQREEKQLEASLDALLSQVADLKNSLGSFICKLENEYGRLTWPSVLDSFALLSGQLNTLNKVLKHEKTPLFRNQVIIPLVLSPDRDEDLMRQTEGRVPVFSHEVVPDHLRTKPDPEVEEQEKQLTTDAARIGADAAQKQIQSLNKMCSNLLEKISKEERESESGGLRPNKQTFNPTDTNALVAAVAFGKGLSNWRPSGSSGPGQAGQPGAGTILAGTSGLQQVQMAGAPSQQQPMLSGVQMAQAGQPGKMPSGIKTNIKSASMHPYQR
# Procedure, shortened: as §1
# [5] = target: T5, UniProt Q9BUA3
# T5 sequence (whole entry): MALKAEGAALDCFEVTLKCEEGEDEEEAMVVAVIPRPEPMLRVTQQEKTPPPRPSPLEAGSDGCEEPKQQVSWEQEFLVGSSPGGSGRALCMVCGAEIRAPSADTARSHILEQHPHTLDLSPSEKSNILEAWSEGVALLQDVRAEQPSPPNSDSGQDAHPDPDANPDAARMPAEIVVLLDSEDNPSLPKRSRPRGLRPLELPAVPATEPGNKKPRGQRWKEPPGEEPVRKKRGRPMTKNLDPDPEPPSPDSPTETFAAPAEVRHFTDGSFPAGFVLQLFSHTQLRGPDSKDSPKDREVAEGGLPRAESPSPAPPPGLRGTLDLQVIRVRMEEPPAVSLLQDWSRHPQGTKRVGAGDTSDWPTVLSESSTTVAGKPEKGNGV
# Procedure, shortened: as §1
# [6] = target: T6, UniProt Q9H993
# T6 sequence (whole entry): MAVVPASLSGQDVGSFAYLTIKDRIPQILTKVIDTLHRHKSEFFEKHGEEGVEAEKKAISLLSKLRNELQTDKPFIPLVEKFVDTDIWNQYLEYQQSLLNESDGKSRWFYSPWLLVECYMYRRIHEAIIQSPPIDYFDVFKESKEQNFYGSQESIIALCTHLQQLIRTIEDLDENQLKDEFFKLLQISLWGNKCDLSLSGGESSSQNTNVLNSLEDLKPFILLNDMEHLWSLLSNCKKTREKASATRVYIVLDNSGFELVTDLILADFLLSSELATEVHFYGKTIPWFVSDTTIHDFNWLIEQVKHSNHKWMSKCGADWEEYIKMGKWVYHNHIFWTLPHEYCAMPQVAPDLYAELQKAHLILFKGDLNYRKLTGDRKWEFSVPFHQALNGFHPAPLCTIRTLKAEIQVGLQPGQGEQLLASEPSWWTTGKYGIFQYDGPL
# Procedure, shortened: as §1
# [7] = target: T7, VRK1 (UniProt Q99986)
# T7 sequence (whole entry): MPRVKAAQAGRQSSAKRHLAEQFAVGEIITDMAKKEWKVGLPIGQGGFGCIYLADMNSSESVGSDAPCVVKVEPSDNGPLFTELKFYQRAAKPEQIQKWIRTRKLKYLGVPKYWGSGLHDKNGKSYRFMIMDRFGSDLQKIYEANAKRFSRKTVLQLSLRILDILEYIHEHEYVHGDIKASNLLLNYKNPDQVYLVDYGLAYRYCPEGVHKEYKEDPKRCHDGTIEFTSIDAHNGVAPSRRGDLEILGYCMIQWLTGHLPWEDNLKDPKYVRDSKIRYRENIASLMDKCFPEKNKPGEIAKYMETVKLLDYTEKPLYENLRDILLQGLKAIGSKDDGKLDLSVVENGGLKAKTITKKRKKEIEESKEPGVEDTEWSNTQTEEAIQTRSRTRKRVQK
# Procedure, shortened: as §1
smiles,measurement,setting,value
Nc1ncnc2c1ncn2[C@@H]1O[C@H](COP(=O)(O)OP(=O)(O)OP(=O)(O)O)[C@@H](O)[C@H]1O [adenosine triphosphate],NP40-soluble protein abundance,[1]; concentration: 1mM,1.35 ± 0.086
same,NP40-soluble protein abundance,[1]; concentration: 2mM,1.67 ± 0.17
same,NP40-soluble protein abundance,[1]; concentration: 4mM,2.19 ± 0.26
same,NP40-soluble protein abundance,[1]; concentration: 6mM,2.88 ± 0.35
same,NP40-soluble protein abundance,[1]; concentration: 8mM,3.54 ± 0.54
same,NP40-soluble protein abundance,[1]; concentration: 10mM,4.32 ± 0.63
same,NP40-soluble protein abundance,[2]; concentration: 1mM,1.52 ± 0.023
same,NP40-soluble protein abundance,[2]; concentration: 2mM,1.64 ± 0.086
same,NP40-soluble protein abundance,[2]; concentration: 4mM,1.78 ± 0.11
same,NP40-soluble protein abundance,[2]; concentration: 6mM,1.95 ± 0.1
same,NP40-soluble protein abundance,[2]; concentration: 8mM,1.91 ± 0.13
same,NP40-soluble protein abundance,[2]; concentration: 10mM,2.03 ± 0.14
same,NP40-soluble protein abundance,[3]; concentration: 1mM,1.07 ± 0.16
same,NP40-soluble protein abundance,[3]; concentration: 2mM,1.11 ± 0.22
same,NP40-soluble protein abundance,[3]; concentration: 4mM,1.05 ± 0.26
same,NP40-soluble protein abundance,[3]; concentration: 6mM,1.05 ± 0.15
same,NP40-soluble protein abundance,[3]; concentration: 8mM,0.905 ± 0.044
same,NP40-soluble protein abundance,[3]; concentration: 10mM,0.962 ± 0.11
same,NP40-soluble protein abundance,[4]; concentration: 1mM,1 ± 0.11
same,NP40-soluble protein abundance,[4]; concentration: 2mM,0.976 ± 0.074
same,NP40-soluble protein abundance,[4]; concentration: 4mM,1.06 ± 0.035
same,NP40-soluble protein abundance,[4]; concentration: 6mM,1.07 ± 0.11
same,NP40-soluble protein abundance,[4]; concentration: 8mM,0.993 ± 0.039
same,NP40-soluble protein abundance,[4]; concentration: 10mM,0.965 ± 0.1
same,NP40-soluble protein abundance,[5]; concentration: 1mM,1.02 ± 0.11
same,NP40-soluble protein abundance,[5]; concentration: 2mM,1.03 ± 0.09
same,NP40-soluble protein abundance,[5]; concentration: 4mM,1.03 ± 0.082
same,NP40-soluble protein abundance,[5]; concentration: 6mM,1.04 ± 0.12
same,NP40-soluble protein abundance,[5]; concentration: 8mM,0.992 ± 0.08
same,NP40-soluble protein abundance,[5]; concentration: 10mM,1 ± 0.019
same,NP40-soluble protein abundance,[6]; concentration: 1mM,1.08 ± 0.068
same,NP40-soluble protein abundance,[6]; concentration: 2mM,1.05 ± 0.06
same,NP40-soluble protein abundance,[6]; concentration: 4mM,1.02 ± 0.039
same,NP40-soluble protein abundance,[6]; concentration: 6mM,0.991 ± 0.072
same,NP40-soluble protein abundance,[6]; concentration: 8mM,1.04 ± 0.047
same,NP40-soluble protein abundance,[6]; concentration: 10mM,1.01 ± 0.053
same,NP40-soluble protein abundance,[7]; concentration: 1mM,1.39 ± 0.026
same,NP40-soluble protein abundance,[7]; concentration: 2mM,1.43 ± 0.021
same,NP40-soluble protein abundance,[7]; concentration: 4mM,1.44 ± 0.039
same,NP40-soluble protein abundance,[7]; concentration: 6mM,1.51 ± 0.057
same,NP40-soluble protein abundance,[7]; concentration: 8mM,1.52 ± 0.031
same,NP40-soluble protein abundance,[7]; concentration: 10mM,1.48 ± 0.063
